# D1 agonist: human D1 receptor agonism; AID 504660; HEK293 T-REx D1 cells, calcium flux, agonist mode; 1% of 360,000 active; activation, % at 2 µM; note: 0% is about no effect
#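 Inducible HEK293 T-REx D1 cells, force-coupled to calcium signalling, were plated at 4000 cells/well with tetracycline and held overnight at 30 C. After no-wash calcium dye loading, compound-evoked calcium rise over 180 s flagged agonists.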
# TRHR PAM: allosterically enhances the human TRH receptor. P34981. TRHR cells, fluo-8 calcium fluorescence, EC20 TRH enhancement. enhancement, % at 2 µM. 0.66% of 360,000 active; in the data active = enhancement above about 30%; note: 0% is about no effect
#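 TRHR-expressing cells loaded with fluo-8 calcium dye were read kinetically (ex 480/em 530) during compound addition, then stimulated with an EC20 of TRH (10 nM final). Enhancement of the Gq-mediated intracellular calcium response was scored.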
# USP1-UAF1 inh: blocks the human USP1/UAF1 deubiquitinase complex. recombinant USP1/UAF1, Ub-Rhodamine cleavage fluorescence. 0.23% of 390,000 active. O94782. Potency, µM (series often up to 57.1 µM), without a hit: top-dose activity change, negative = inhibition, usual class: inhibitors. AID 743255; active = well fitted inhibition curve with a large enough effect; inconclusive = small, poorly fitted or top-dose-only effect; inactive = no such curve, though single readings can be large or run the other way; note: potency is the fitted concentration of half-maximal effect; % is set by controls: 0 for no effect and ±100 for the full control effect; nearly all actives have a fitted effect of over 60% in size
# Target sequence (O94782 whole entry, looked up): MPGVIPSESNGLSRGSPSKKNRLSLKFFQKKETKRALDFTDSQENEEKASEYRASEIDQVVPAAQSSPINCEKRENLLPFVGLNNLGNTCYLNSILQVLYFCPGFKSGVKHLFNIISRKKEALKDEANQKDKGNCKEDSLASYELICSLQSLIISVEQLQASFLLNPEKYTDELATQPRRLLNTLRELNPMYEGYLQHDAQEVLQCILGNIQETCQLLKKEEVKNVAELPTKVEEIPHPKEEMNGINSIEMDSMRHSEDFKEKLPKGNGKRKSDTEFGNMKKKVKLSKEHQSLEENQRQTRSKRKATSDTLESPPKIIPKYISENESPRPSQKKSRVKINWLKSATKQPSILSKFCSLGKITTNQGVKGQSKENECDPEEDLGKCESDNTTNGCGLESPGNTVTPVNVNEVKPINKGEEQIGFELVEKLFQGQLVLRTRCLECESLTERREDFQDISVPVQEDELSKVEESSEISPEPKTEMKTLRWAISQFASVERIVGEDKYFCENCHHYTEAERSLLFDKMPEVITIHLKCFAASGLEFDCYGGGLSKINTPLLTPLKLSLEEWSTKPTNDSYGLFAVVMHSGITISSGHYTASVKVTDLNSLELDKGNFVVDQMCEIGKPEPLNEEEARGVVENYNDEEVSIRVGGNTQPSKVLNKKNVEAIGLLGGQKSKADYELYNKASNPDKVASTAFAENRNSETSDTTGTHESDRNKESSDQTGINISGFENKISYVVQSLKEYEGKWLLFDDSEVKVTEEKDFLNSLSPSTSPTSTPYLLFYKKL
#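 High-throughput fluorogenic screen: 1nM USP1/UAF1 complex, Ub-Rho substrate 150nM final, 50mM HEPES pH 7.8 with 0.5mM EDTA, 0.1 mg/ml BSA, 1mM TCEP and 0.01% Tween-20.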
# D1 potentiator: potentiators of human D1 dopamine receptor | P21728 | HEK293 TREx D1 cells, calcium flux, dopamine EC20 potentiation | potentiation, % at 10 µM | 0.036% of 360,000 active | AID 504651; in the data active = potentiation above about 30%; note: 0% is about no effect
# D1 antagonist: antagonists of human D1 dopamine receptor. P21728. HEK293 TREx D1 cells, calcium flux, dopamine EC80; active compounds read low. activity change, negative = inhibition, % at 10 µM. 3.2% of 360,000 active; in the data active = activity change below about -30%; note: % is set by controls: 0 for no effect and ±100 for the full control effect
#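 Calcium flux readout: force-coupled, inducible Hek293 Trex D1 line, cells induced overnight at 30 C with tetracycline, dye-loaded 30–90 min at RT. Antagonism scored against EC80 dopamine challenge given 180 s after compound.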
# TRHR agonist: agonists of human TRH receptor; P34981; TRHR cells, calcium flux fluo-8, FDSS agonist mode; activation, % at 2 µM; 0.18% of 360,000 active; AID 493084; note: 0% is about no effect
#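 Read-out: compound-evoked intracellular calcium rise in TRHR cells, fluo-8 dye, kinetic FDSS fluorescence at 1 s/cycle following a 10-cycle baseline. Cells cultured overnight before dye loading (30 min–1.5 h, RT).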
# An asterisk follows results filed as active; ? = inconclusive; nt = no result shown. An excerpt weighted towards active compounds, which were near 4.4% of everything screened. Cut-off read from the data, not from the text of the source, unless noted: active = activation above about 30%; inactive = the rest.
SMILES,D1 agonist,TRHR PAM,USP1-UAF1 inh,D1 potentiator,D1 antagonist,TRHR agonist
Cc1c(NC(=O)/C(C#N)=C/c2ccc(-c3ccc(Cl)c(Cl)c3)o2)c(=O)n(-c2ccccc2)n1C,-0.3,6.5,-17.9%,-11.8,-21.9,-1.1
O=C(NCc1ccc2c(c1)CCN2C(=O)c1ccncc1)c1ccccc1Br,8.6,-3.2,-10.3%,-3.8,-31.1*,-0.1
Cc1nc(-c2cccnc2)sc1C(=O)Nc1cccc(C(F)(F)F)c1,2.1,1.5,-19.7%,-2.7,3.6,-0.7
Cc1ccccc1-c1noc(-c2ccc(O)cc2)n1,67.8*,5.2,-11.9%,3.9,-41.5*,-0.7
COc1cccc(C(=O)Nc2cccc(OCc3cc(=O)n4cccc(C)c4n3)c2)c1,0.3,8.4,-8.0%,0.4,-7.1,-0.6
CCOC(=O)C1CCCN(S(=O)(=O)Cc2ccccc2Cl)C1 (configuration not stated),2.1,-9.0,-11.9%,-7.8,-30.8*,-0.3
Cc1cc(N2CCN(c3nc4ccccc4s3)CC2)n2ncnc2n1,8.9,-1.0,-0.7%,-1.9,-32.0*,-0.4
COC(=O)c1[nH]c2ccc(Cl)cc2c1NC(=O)CCN1CCOCC1,0.9,5.7,-0.1%,-6.0,-37.8*,0.1
O=S(=O)(c1ccc(NC(=S)N/N=C/c2ccc(N3CCOCC3)cc2)cc1)N1CCOCC1,2.0,2.0,-14.0%,-7.2,-44.2*,0.1
Cc1nnsc1NC(=O)OCCCl,0.5,17.0,-16.9%,-1.3,-7.1,0.8
Clc1ccc2c(c1)-c1c(cnc3cc(-c4ccccc4)nn13)CO2,-0.3,-3.7,-26.1%,-3.6,-8.9,0.4
CN1CCN(c2ccc(S(=O)(=O)N3CCCCC3)cc2NC(=O)Cc2ccc(Cl)cc2)CC1,91.3*,-12.9,-11.8%,5.3,-14.2,11.7
COc1ccccc1Nc1nc(-c2cccc([N+](=O)[O-])c2)cs1,5.8,-0.8,-22.5%,-8.3,-9.7,-0.8
Nc1nc2nc(-c3ccccc3)cc(C(F)(F)F)c2s1,-0.7,-7.8,?,11.4,19.7,0.7
COc1cccc(NC(=O)c2nnn(Cc3ccc(OC)c(Br)c3)c2N)c1,4.6,0.5,-8.4%,-1.9,-72.9*,0.3
CCCc1nc2ccccc2c(C(=O)OCC(=O)Nc2ccc(S(=O)(=O)N3CCOCC3)cc2)c1CC,5.2,-10.6,-22.4%,-1.8,nt,1.0
Cc1ccc(CNC(=O)c2sc3nc4n(c(=O)c3c2C)CCCCC4)cc1,1.2,4.7,-6.6%,-0.2,-4.0,0.0
CCOc1ccc(OC(=O)c2cn(-c3cccc(OC)c3)c(=O)c3ccccc23)cc1,1.5,-14.4,1.2%,-6.2,-11.4,0.7
CC(NC(=O)c1cccnc1)C(c1cccs1)N1CCN(C)CC1 (configuration not stated),3.0,7.6,-7.5%,nt,-38.7*,0.3
CCOc1ccc(CN2C(=O)CCC2(C)C(=O)NCc2cccnc2)cc1 (configuration not stated),3.0,-0.6,-23.1%,-7.9,-30.3*,-0.4
COc1cc(OC)c2ccc(=O)oc2c1C(CCN1CCN(c2ccccc2)CC1)c1ccc(N(C)C)cc1 (configuration not stated),-0.2,2.9,?,-12.8,-73.6*,0.2
O=S(=O)(Nc1cccc(-c2ccc(N3CCCCC3)nn2)c1)c1cccs1,-0.6,-5.0,-22.5%,-1.9,-19.1,-0.8
CCc1ccc(-c2nc(CN3CCC(C(=O)NCCN(CC)c4ccccc4)CC3)c(C)o2)cc1,32.2*,5.7,-8.0%,-8.6,-22.5,0.2
COc1cccc(-c2ccc3c(N)c(C(=O)c4ccc(Cl)cc4)sc3n2)c1,97.6*,-5.1,-24.1%,1.4,-6.8,18.1
Cc1ccc2oc(C(=O)Nc3sc4c(c3C(=O)NCc3ccccc3)CCCC4)cc(=O)c2c1,-1.2,-0.8,-26.5%,0.5,3.9,0.0
SMILES,D1 agonist,TRHR PAM,USP1-UAF1 inh,D1 potentiator,D1 antagonist,TRHR agonist
c1ccc(Cc2noc(CN3CCN(C4CCc5ccccc5C4)CC3)n2)cc1 (configuration not stated),31.8*,-1.0,?,4.9,0.7,-0.4
Cc1c(Cl)cccc1NC(=S)NN,0.2,17.5,-24.8%,2.5,5.5,0.6
COc1ccc(N=C2S/C(=C\c3ccc(N4CCOCC4)o3)C(=O)N2CCc2c[nH]c3ccccc23)cc1,16.6,-17.9,nt,-4.0,-30.2*,-0.2
NC(=O)c1ccsc1NC(=O)CSc1n[nH]c(N)n1,nt,nt,-15.4%,nt,nt,nt
COc1ccc(-c2noc(-c3ccc(NCc4ccccc4OC)c([N+](=O)[O-])c3)n2)cc1,8.3,7.4,-18.7%,1.3,1.1,0.9
COC(=O)c1nc(Nc2cc(F)cc(F)c2)nc(NC2CCCC2)n1,4.6,-1.1,nt,4.4,21.7,2.0
O=C(c1cccc(F)c1)N1CCCN(C(=O)c2cccc(F)c2)CC1,1.0,5.7,-14.5%,-4.8,-80.7*,-0.4
CCOC(=O)C1CCN(C(c2ccccc2)c2c(O)cc(C)n(Cc3ccco3)c2=O)CC1 (configuration not stated),2.0,-6.1,-14.7%,0.2,-4.8,0.0
CCCCCCn1c(SCC(=O)OC)nc2c1c(=O)[nH]c(=O)n2C,0.3,-5.2,-18.6%,36.8*,-1.1,0.1
Cc1ccc(NC(=O)N2CCC(n3c(C)nc4cccnc43)CC2)c(Cl)c1,-0.2,2.8,-15.3%,-1.1,-10.3,0.1
CCN(CC)c1ccc(N=C2C(=O)Nc3ccccc32)cc1,-0.3,0.1,31.6µM*,0.3,1.0,-0.6
CCCC(C)C(=O)Nc1ncc(S(=O)(=O)c2ccc([N+](=O)[O-])cc2)s1 (configuration not stated),58.9*,15.3,-21.1%,6.5,-68.4*,-1.3
C(#Cc1ccc(C#CCN2CCCC2)cc1)CN1CCCC1,8.5,-14.3,-20.0%,-4.2,-32.3*,1.0
Cc1ccc(-n2c(=O)c3c(c4cc(C)ccc4n3C)n(Cc3ccc(F)cc3)c2=O)cc1,1.2,24.0,-13.9%,-2.1,9.0,-0.9
CC(Cc1cccnc1)NC(=O)c1cc(COc2ccc(F)cc2Cl)on1 (configuration not stated),9.8,-7.5,-15.2%,-9.8,-33.6*,2.0
COc1ccc(OC(=O)c2cccnc2)cc1,0.4,12.8,-14.3%,-1.6,6.1,0.5
CC(OC(=O)c1cccs1)C(=O)NCc1ccco1 (configuration not stated),0.1,0.9,-2.3%,0.8,-17.9,-0.1
CCCCc1nn2c(=O)cc(COC(=O)c3cccc(NC(=O)c4cccc(Cl)c4)c3)nc2s1,2.2,-2.0,9.5%,-0.2,14.9,-0.2
O=S(=O)(c1ccc(Oc2ccc(Br)cc2)cc1)N1CCOCC1,14.7,-6.1,-9.8%,-6.0,-32.5*,0.7
